The source of these data is PubChem BioAssay (NCATS).

Each structure is given as a SMILES string. Records with an inconclusive call do not appear. Active and inactive are the calls of the source. The call rests on the fitted dose curve; in most records, active means well fitted inhibition curve with a large enough effect; inconclusive means small, poorly fitted or top-dose-only effect; inactive means no such curve, though single readings can be large or run the other way.
Potency means the concentration at half of the fitted maximal effect.

The first assay deals with Rap guanine nucleotide exchange factor 4 (Homo sapiens) (UniProt Q8WZA2). The assay can be described thus: Confirmatory qHTS for antagonist of cAMP-regulated guanine nucleotide exchange factor 4 (EPAC2) (AID 1645885). Further: nearly all actives have a fitted effect of over 25% in size. On activity change, negative = inhibition: on the % scale 0 is the no-effect control and ±100 the full control effect. The settings on record: EPAC2 Rap1B-BODIPY-GDP exchange fluorescence, biochemical; series mostly up to 12.7 µM; activity change, negative = inhibition: at the top concentration.
Sequence of Rap guanine nucleotide exchange factor 4 (Homo sapiens) (Q8WZA2 whole entry, looked up): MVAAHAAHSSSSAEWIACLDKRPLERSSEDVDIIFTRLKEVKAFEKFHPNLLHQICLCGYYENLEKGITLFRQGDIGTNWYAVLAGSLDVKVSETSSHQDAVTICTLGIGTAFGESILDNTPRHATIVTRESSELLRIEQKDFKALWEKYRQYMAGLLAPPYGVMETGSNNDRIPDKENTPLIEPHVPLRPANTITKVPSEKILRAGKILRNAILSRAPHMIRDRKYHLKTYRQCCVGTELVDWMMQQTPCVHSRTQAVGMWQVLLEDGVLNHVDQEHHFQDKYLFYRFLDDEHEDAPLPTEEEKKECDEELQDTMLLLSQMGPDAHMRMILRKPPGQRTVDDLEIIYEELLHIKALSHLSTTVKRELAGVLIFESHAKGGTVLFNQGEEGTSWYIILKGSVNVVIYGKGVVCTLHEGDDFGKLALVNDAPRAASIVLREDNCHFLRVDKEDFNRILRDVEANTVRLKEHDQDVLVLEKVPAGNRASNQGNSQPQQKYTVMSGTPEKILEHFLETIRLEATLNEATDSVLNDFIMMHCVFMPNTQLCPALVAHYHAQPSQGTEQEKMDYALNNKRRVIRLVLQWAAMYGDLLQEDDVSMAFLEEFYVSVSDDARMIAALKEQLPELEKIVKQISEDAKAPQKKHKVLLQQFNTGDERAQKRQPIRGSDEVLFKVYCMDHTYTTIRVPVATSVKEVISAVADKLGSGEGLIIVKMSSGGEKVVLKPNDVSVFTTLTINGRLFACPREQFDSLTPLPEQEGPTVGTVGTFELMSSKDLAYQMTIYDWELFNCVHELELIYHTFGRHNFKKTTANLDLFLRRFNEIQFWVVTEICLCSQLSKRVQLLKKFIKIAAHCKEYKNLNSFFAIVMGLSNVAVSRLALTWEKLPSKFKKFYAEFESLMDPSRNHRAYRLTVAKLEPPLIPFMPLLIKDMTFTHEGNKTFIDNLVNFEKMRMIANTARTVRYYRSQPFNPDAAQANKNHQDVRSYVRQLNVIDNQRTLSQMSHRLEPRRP
For the compound `Cc1cc(/C=C2\SC(=S)NC2=O)c(C)n1-c1cccc(O)c1`, the “activity change, negative = inhibition” value was -22.4% [at 114 µM] (inactive).
For `Cc1ccccc1C(=O)Nc1cccc(C(=O)N/N=C/c2cc(Cl)cc([N+](=O)[O-])c2O)c1`, the “activity change, negative = inhibition” value was 14.8% [at 114 µM] (inactive).
On to `O=C(O)c1ccn2c(C(=O)c3ccc(Cl)cc3)c(-c3ccccc3)cc2c1`, for which the result was inactive.
As to `O=C(COc1ccc(Cl)cc1)NC1=NN(c2ccccc2)C(=O)C1`, the “activity change, negative = inhibition” value was 53.3% [at 114 µM] (inactive).
For `COc1ccc(OC)c(CNC(=O)CCCc2cn(C)c3ccccc23)c1`, the “activity change, negative = inhibition” value was -37.6% [at 114 µM] (inactive).
As for `O=C(CCCn1c(SCC(=O)c2ccc(O)c(O)c2)nc2ccccc2c1=O)NCC1CCCO1` (stereo not drawn), the call was inactive.
Turning to `COc1ccc(C(=O)CSc2nnc(-c3ccco3)c(-c3ccco3)n2)cc1`, the “activity change, negative = inhibition” value is 23% [at 114 µM] (inactive).
`O=C(CSc1nc(O)cc(=O)n1-c1ccccc1)Nc1nc2ccccc2s1`: the “activity change, negative = inhibition” value is -7.31% [at 114 µM] (inactive).
Regarding `O=C(O)c1ccc(/C=C2\COc3ccccc3C2=O)cc1`, the Potency was 84.9 µM (active).
As to `O=c1cc(-c2ccccc2)[nH]n1-c1nc2ccccc2s1`, the “activity change, negative = inhibition” value was 1.23% (inactive).
As for `COc1cccc(C(=O)Nc2nnc(-c3ccccc3)s2)c1OC`, the “outcome” value was “inactive; activator; fitted 0.151 uM”.
For the compound `O=C(Nc1cc(S(=O)(=O)Nc2ccc(Cl)cc2)ccc1O)c1ccc(S(=O)(=O)N2CCCCCC2)cc1`, the “activity change, negative = inhibition” value is 79.5% [at 114 µM] (inactive).
With `CCOc1ccccc1NC(=O)CN1C(=O)COc2ccc(S(=O)(=O)NC3CCCC3)cc21`, the outcome is “inactive [at 12.7 µM]”.
For `Cc1cccc(Nc2nnc(SC/C(O)=C(\C#N)c3nc4ccccc4[nH]3)s2)c1`, the “activity change, negative = inhibition” value is 7.89% [at 114 µM] (inactive).
As to `Nc1ccccc1C(=O)NNc1c2ccccc2nc2ccccc12`, the result was inactive.
`Cc1ccc(Cn2ccnc2SCC(=O)Nc2ccc3c(c2)OCO3)cc1`: the “activity change, negative = inhibition” value is 16% (inactive).
As to `O=C(N/N=C/c1ccc(O)c(O)c1)c1ccc(CSc2cccc3cccnc23)cc1`, the “activity change, negative = inhibition” value is 2.91% (inactive).
Turning to `CCOC(=O)c1ccc(NC(=O)c2c(NCc3cccs3)sc3c2CCCCC3)cc1`, the outcome is “inactive [at 12.7 µM]”.
Consider `CC1CC(C)CN(C(=O)c2ccc3c(c2)N(Cc2ccccc2)CCS3)C1` (stereo not drawn), for which the “activity change, negative = inhibition” value was 0.31% (inactive).
Consider `O=C(/C=C/c1ccco1)Nc1cccc2cccnc12`, for which the “activity change, negative = inhibition” value is -15.8% (inactive).
`CCc1ccc2c(c1)NC(=O)C2(C)Cc1ccc(Cl)s1` (stereo not drawn): the “activity change, negative = inhibition” value is -39.3% (inactive).
On to `COc1cc(NC(=O)c2cc3nc(-c4ccccc4)cc(-c4ccccc4)n3n2)cc(OC)c1OC`, for which the “activity change, negative = inhibition” value is 39.5% [at 114 µM] (inactive).
For `Cc1ccccc1NC(=O)c1sc2nc(-c3cc4ccccc4oc3=O)[nH]c(=O)c2c1C`, the outcome is “inactive; activator; fitted 0.8492 uM [at 12.7 µM]”.

In the next assay the target is Rap guanine nucleotide exchange factor 3 (Homo sapiens) (UniProt O95398). The assay can be described thus: Counterscreen qHTS for antagonist of cAMP-regulated guanine nucleotide exchange factor 3 (EPAC1) (AID 1645888).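 On activity change, negative = inhibition: fluorescence loss as bound BODIPY-GDP is released from Rap1B; % of control where 0% means no effect.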 The settings on record: Rap1B-BODIPY-GDP nucleotide exchange, fluorescence; series mostly up to 154 µM; activity change, negative = inhibition: at the top concentration. In outline: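 Rap1B–BODIPY-GDP (250 nM) with 50 uM GDP; compounds pin-transferred to 9.74 nM–152 uM final (activator) or from 7.32 nM upwards (inhibitor). Fluorescence Ex/Em 480/540 nm read at 5 and 30 min, then after adding cAMP or buffer, at room temperature.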
Sequence of Rap guanine nucleotide exchange factor 3 (Homo sapiens) (O95398 whole entry, looked up): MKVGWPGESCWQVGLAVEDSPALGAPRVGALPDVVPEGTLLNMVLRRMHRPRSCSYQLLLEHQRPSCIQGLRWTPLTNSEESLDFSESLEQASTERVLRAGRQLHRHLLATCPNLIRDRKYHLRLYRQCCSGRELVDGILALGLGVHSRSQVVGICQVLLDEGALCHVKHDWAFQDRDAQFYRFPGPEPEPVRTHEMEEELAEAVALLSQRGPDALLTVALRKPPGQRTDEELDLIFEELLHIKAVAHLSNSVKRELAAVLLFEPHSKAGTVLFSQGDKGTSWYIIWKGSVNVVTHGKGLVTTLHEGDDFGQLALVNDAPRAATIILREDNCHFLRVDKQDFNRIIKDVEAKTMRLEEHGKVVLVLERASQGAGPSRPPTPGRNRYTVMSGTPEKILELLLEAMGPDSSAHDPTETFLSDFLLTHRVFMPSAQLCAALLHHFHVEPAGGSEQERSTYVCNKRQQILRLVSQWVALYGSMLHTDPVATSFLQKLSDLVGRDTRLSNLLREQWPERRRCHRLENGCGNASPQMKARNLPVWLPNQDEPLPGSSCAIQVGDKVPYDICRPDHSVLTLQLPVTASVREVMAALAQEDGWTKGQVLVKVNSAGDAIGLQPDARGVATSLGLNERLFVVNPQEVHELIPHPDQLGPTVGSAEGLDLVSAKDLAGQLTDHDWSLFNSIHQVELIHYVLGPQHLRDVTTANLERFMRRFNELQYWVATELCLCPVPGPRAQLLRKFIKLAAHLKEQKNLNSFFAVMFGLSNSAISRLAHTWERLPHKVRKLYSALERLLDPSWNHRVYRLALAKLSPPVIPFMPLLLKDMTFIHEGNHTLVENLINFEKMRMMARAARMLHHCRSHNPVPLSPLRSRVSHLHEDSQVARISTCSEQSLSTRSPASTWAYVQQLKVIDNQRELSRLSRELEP
With `Cc1ccc(C(=O)Nc2cccc(-c3ccc(N4CCOCC4)nn3)c2)cc1C`, the “activity change, negative = inhibition” value is -7.91% (inactive).
`COc1ccc2ccc(C(C)(C(C)=O)C(=O)OC(C)C)cc2c1` (stereo not drawn): the activity change, negative = inhibition is -29.5% [at 30.8 µM] (inactive).
With `N=C1/C(=C\c2ccc(-c3cccc(Cl)c3)o2)C(=O)N=C2SC=C(c3ccccc3)N12`, the “activity change, negative = inhibition” value is 14.8% (inactive).
For the compound `CC(=O)C(=Cc1ccc(Cl)cc1)C(=O)c1ccccc1`, the “activity change, negative = inhibition” value was -18.7% (inactive).
`OC(c1ccc(F)c(F)c1)c1nc(-c2csc3ccccc23)cs1` (stereo not drawn): the activity change, negative = inhibition was -0.286% [at 30.8 µM] (inactive).
On to `COc1ccccc1C(C(=O)c1ccccc1)c1ccc(O)cc1` (stereo not drawn), for which the activity change, negative = inhibition was -22.7% [at 30.8 µM] (inactive).
Turning to `CCOc1cc(CNCCSc2nnnn2C)ccc1OCc1ccc(Cl)cc1Cl`, the Potency is 63.1 µM (active).
As to `CCc1nc(Oc2cccc(F)c2)c2oc3ccccc3c2n1`, the “activity change, negative = inhibition” value is 21.7% (inactive).
In the case of `COc1ccc(OCc2nc3ccccc3n2C(C)c2ccccc2)cc1` (stereo not drawn), the “activity change, negative = inhibition” value was 28.2% (inactive).
As to `CC(C)N(Cc1ccccc1)C(=O)c1nc(-c2ccc(Cl)cc2)n2c1CCCCC2`, the “activity change, negative = inhibition” value is 0.694% (inactive).
The same measure, in the same setting: the same measure for `O=C1/C(=C/c2cccs2)COc2ccccc21`: -3.32% [at 30.8 µM] (inactive); for `Cc1ccc(Cl)cc1N1CCN(C(=O)c2ccc(C)c(-n3c(C)nc4cccnc43)c2)CC1`: -10.8% (inactive); for `CN1CCN(c2cc(N3CCN(C(=O)c4ccco4)CC3)c3c4c(onc24)-c2ccccc2C3=O)CC1`: -5.42% (inactive).
Take `O=C1NC(=O)C(=Cc2ccccc2[N+](=O)[O-])S1`: the activity change, negative = inhibition was 0.254% [at 30.8 µM] (inactive).
For `CCCN1CCN(c2ncnc3sc(C(=O)Nc4ccc(OC(F)(F)F)cc4)c(C)c23)CC1`, the “activity change, negative = inhibition” value is -4.96% (inactive).
For the compound `CCOC(=O)C1=C(C)NC(C)=C(C(=O)OCC)C1c1cccc([N+](=O)[O-])c1`, the activity change, negative = inhibition was 3.16% [at 30.8 µM] (inactive).
`OCCCNc1ncnc2oc(-c3ccccc3)c(-c3ccccc3)c12`: the activity change, negative = inhibition is -6.04% [at 30.8 µM] (inactive).
On the same count and under the same terms, in the case of `Cc1cc(/C=C2\SC(=S)NC2=O)c(C)n1-c1cccc(O)c1` it was 17.5% (inactive); in that of `Cc1ccccc1C(=O)Nc1cccc(C(=O)N/N=C/c2cc(Cl)cc([N+](=O)[O-])c2O)c1`, -11.2% (inactive); in that of `O=C(O)c1ccn2c(C(=O)c3ccc(Cl)cc3)c(-c3ccccc3)cc2c1`, 0.547% (inactive).
As for `O=C(COc1ccc(Cl)cc1)NC1=NN(c2ccccc2)C(=O)C1`, the “activity change, negative = inhibition” value was 6.09% (inactive).
Regarding `COc1ccc(OC)c(CNC(=O)CCCc2cn(C)c3ccccc23)c1`, the “activity change, negative = inhibition” value was 3.05% (inactive).
As for `O=C(CCCn1c(SCC(=O)c2ccc(O)c(O)c2)nc2ccccc2c1=O)NCC1CCCO1` (stereo not drawn), the “activity change, negative = inhibition” value is -17.1% (inactive).
The same measure, in the same setting: the same measure for `COc1ccc(C(=O)CSc2nnc(-c3ccco3)c(-c3ccco3)n2)cc1`: -5.54% (inactive); for `O=C(CSc1nc(O)cc(=O)n1-c1ccccc1)Nc1nc2ccccc2s1`: 14.6% (inactive).
As for `O=C(O)c1ccc(/C=C2\COc3ccccc3C2=O)cc1`, the “activity change, negative = inhibition” value was 12.4% (inactive).
Take `O=c1cc(-c2ccccc2)[nH]n1-c1nc2ccccc2s1`: the activity change, negative = inhibition was 2.08% [at 30.8 µM] (inactive).
With `COc1cccc(C(=O)Nc2nnc(-c3ccccc3)s2)c1OC`, the “activity change, negative = inhibition” value was 28.5% (inactive).
Take `O=C(Nc1cc(S(=O)(=O)Nc2ccc(Cl)cc2)ccc1O)c1ccc(S(=O)(=O)N2CCCCCC2)cc1`: the “activity change, negative = inhibition” value is 7.83% (inactive).
For `CCOc1ccccc1NC(=O)CN1C(=O)COc2ccc(S(=O)(=O)NC3CCCC3)cc21`, the “activity change, negative = inhibition” value is 14.2% (inactive).
Same read-out and setting: the same measure for `Cc1cccc(Nc2nnc(SC/C(O)=C(\C#N)c3nc4ccccc4[nH]3)s2)c1`: -0.416% (inactive); for `Nc1ccccc1C(=O)NNc1c2ccccc2nc2ccccc12`: 4.16% (inactive).
Still for that read-out and setting: in the case of `Cc1ccc(Cn2ccnc2SCC(=O)Nc2ccc3c(c2)OCO3)cc1` it was 5.21% (inactive); in that of `O=C(N/N=C/c1ccc(O)c(O)c1)c1ccc(CSc2cccc3cccnc23)cc1`, 41.8% [at 30.8 µM] (inactive).
For `CCOC(=O)c1ccc(NC(=O)c2c(NCc3cccs3)sc3c2CCCCC3)cc1`, the “activity change, negative = inhibition” value was 20.5% (inactive).
For the compound `CC1CC(C)CN(C(=O)c2ccc3c(c2)N(Cc2ccccc2)CCS3)C1` (stereo not drawn), the activity change, negative = inhibition was 1.99% [at 30.8 µM] (inactive).
As for `O=C(/C=C/c1ccco1)Nc1cccc2cccnc12`, the activity change, negative = inhibition was 21.3% [at 30.8 µM] (inactive).
As for `CCc1ccc2c(c1)NC(=O)C2(C)Cc1ccc(Cl)s1` (stereo not drawn), the activity change, negative = inhibition was -21.9% [at 30.8 µM] (inactive).
Take `COc1cc(NC(=O)c2cc3nc(-c4ccccc4)cc(-c4ccccc4)n3n2)cc(OC)c1OC`: the “activity change, negative = inhibition” value is 19.2% (inactive).
As to `Cc1ccccc1NC(=O)c1sc2nc(-c3cc4ccccc4oc3=O)[nH]c(=O)c2c1C`, the “activity change, negative = inhibition” value is 47.7% (inactive).
